# According to paper PMC7862700, “An all-to-all approach to the identification of sequence-specific readers for epigenetic DNA modifications on cytosine”:
# What was measured:
# Test in all cases: DAPPL (digital affinity profiling via proximity ligation, sequencing); 10 mM Tris-HCl pH 7.5, 50 mM NaCl, 1 mM DTT, 4% glycerol, room temperature, 30 min; GST-TFs on glutathione beads, 16-mer random dsDNA library, 0.1% formaldehyde crosslink after washing; high values mean tight binding
# FLI1 = target: T1, FLI1 (Homo sapiens, UniProt Q01543 1-452); settings: protein: recombinant; tags: N-terminal GST; dsDNA, one strand shown
# T1 sequence: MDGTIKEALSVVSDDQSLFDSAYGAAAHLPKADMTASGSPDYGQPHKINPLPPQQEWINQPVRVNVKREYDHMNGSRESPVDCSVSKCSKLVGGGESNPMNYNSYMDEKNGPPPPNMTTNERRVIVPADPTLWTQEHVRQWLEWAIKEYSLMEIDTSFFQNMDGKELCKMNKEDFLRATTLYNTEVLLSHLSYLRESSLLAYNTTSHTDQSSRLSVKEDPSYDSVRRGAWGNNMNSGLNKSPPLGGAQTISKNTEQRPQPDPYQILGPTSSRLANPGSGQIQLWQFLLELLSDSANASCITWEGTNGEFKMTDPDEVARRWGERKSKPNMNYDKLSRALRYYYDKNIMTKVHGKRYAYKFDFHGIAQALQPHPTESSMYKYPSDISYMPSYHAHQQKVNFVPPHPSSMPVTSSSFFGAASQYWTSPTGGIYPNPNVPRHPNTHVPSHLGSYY
# How it was run: (§1)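 Sequencing on an Illumina NextSeq500 followed washing, crosslinking with 0.1% formaldehyde, proximity ligation (BsaI/T4 ligase, 1 h, 37 °C) and PCR amplification of pools that had been incubated for 30 min at room temperature with 200 nmole of a random double-stranded 16-mer DNA library in Tris/NaCl/DTT/glycerol buffer. Each pool held DNA-barcoded human transcription factors, expressed in yeast as GST fusions and captured on glutathione beads, plus a tag-only sample. Binding signal is a hexamer's read frequency for a factor divided by its frequency in the tag-only sample.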
# ELK1 = target: T2, ELK1 (Homo sapiens, UniProt P19419 1-428); settings: protein: recombinant; tags: N-terminal GST; dsDNA, one strand shown
# T2 sequence: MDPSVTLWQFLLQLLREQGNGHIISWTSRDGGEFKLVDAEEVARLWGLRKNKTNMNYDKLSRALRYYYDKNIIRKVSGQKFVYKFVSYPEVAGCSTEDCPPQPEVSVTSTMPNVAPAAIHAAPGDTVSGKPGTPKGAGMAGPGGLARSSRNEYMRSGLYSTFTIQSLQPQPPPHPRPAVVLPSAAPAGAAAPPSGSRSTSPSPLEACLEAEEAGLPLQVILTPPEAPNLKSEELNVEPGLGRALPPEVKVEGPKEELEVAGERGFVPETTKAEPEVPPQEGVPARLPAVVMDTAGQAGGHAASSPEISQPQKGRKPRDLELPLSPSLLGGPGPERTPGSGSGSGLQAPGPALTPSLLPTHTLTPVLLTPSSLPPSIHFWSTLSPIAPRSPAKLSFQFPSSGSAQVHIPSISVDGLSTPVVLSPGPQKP
# How it was run: as §1
# GABPA = target: T3, GABPA (Homo sapiens, UniProt Q06546 1-454); settings: protein: recombinant; tags: N-terminal GST; dsDNA, one strand shown
# T3 sequence: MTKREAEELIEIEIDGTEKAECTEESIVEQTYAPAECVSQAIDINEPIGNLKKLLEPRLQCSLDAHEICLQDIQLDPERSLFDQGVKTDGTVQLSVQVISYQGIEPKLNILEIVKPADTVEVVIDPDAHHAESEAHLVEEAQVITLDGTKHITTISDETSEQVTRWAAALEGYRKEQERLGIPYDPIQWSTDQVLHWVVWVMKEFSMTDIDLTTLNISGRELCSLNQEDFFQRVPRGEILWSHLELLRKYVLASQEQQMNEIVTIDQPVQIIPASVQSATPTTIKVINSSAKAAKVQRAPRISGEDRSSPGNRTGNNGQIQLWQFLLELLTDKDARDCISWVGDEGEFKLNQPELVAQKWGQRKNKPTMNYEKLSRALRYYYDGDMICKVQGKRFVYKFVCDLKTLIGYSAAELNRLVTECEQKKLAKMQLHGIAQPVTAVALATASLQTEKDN
# How it was run: as §1
# ERG = target: T4, ERG (Homo sapiens, UniProt P11308 1-479); settings: protein: recombinant; tags: N-terminal GST; dsDNA, one strand shown
# T4 sequence: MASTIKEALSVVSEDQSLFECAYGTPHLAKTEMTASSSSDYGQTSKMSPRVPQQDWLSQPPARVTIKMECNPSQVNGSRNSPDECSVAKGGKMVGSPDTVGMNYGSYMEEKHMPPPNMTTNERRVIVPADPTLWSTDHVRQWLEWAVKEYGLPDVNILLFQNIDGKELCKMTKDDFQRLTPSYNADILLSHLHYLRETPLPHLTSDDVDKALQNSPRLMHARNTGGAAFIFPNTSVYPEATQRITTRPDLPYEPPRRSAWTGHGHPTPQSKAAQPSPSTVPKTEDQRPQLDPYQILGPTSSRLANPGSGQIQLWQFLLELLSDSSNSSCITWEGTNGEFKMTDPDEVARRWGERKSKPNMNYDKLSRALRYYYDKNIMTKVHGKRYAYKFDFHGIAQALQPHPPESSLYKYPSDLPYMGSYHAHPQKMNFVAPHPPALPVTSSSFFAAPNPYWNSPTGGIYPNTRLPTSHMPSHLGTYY
# How it was run: as §1
# ELF1 = ELF1 (Homo sapiens, UniProt P32519 1-619); settings: protein: recombinant; tags: N-terminal GST; dsDNA, one strand shown
# How it was run: as §1
# EHF = target: T5, EHF (Homo sapiens, UniProt Q9NZC4 1-300); settings: protein: recombinant; tags: N-terminal GST; dsDNA, one strand shown
# T5 sequence: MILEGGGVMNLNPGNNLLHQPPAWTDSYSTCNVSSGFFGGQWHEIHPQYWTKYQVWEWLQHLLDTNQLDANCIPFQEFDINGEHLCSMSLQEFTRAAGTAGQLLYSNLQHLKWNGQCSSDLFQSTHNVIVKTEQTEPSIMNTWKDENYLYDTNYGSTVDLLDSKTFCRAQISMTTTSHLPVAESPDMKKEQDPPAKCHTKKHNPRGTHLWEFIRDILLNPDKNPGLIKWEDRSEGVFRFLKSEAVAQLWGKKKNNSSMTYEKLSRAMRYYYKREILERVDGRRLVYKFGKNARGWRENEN
# How it was run: as §1
# SPI1 = SPI1 (Homo sapiens, UniProt P17947 1-270); settings: protein: recombinant; tags: N-terminal GST; dsDNA, one strand shown
# How it was run: as §1
# SPIB = SPIB (Homo sapiens, UniProt Q01892 1-262); settings: protein: recombinant; tags: N-terminal GST; dsDNA, one strand shown
# How it was run: as §1
# ELK3 = target: T6, ELK3 (Homo sapiens, UniProt P41970 1-407); settings: protein: recombinant; tags: N-terminal GST; dsDNA, one strand shown
# T6 sequence: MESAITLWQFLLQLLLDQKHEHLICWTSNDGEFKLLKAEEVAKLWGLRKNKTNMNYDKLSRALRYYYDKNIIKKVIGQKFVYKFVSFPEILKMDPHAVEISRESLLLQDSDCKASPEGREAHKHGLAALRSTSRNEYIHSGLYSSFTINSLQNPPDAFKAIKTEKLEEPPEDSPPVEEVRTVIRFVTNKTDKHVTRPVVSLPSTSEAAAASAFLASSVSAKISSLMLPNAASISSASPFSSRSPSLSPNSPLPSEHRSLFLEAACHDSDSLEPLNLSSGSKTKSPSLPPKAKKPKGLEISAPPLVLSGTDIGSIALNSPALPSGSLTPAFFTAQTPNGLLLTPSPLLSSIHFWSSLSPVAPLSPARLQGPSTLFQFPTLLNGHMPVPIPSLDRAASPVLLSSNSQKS
# How it was run: as §1
# FEV = target: T7, FEV (Homo sapiens, UniProt Q99581 1-238); settings: protein: recombinant; tags: N-terminal GST; dsDNA, one strand shown
# T7 sequence: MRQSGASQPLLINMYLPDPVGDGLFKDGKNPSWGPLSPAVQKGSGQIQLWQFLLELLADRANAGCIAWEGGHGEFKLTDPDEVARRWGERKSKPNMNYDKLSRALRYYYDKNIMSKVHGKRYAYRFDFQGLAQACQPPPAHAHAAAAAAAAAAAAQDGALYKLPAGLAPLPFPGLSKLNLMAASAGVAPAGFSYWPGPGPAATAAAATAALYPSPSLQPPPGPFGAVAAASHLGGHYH
# How it was run: as §1
# ETV5 = ETV5 (Homo sapiens, UniProt P41161 1-510); settings: protein: recombinant; tags: N-terminal GST; dsDNA, one strand shown
# How it was run: as §1
# HSF1 = HSF1 (Homo sapiens, UniProt Q00613 1-529); settings: protein: recombinant; tags: N-terminal GST; chain copies: 3; dsDNA, one strand shown
# How it was run: as §1
# SPIC = target: T8, SPIC (Homo sapiens, UniProt Q8N5J4 1-248); settings: protein: recombinant; tags: N-terminal GST; dsDNA, one strand shown
# T8 sequence: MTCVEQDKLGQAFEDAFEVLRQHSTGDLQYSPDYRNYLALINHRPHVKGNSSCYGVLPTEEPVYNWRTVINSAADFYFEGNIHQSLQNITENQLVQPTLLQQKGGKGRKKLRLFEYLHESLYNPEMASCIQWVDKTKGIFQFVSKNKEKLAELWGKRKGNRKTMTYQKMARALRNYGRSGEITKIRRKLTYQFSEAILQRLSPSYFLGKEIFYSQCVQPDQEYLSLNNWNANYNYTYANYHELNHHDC
# How it was run: as §1
# ELF4 = ELF4 (Homo sapiens, UniProt Q99607 1-663); settings: protein: recombinant; tags: N-terminal GST; dsDNA, one strand shown
# How it was run: as §1
# ELK4 = target: T9, ELK4 (Homo sapiens, UniProt P28324-2 1-405); settings: protein: recombinant; tags: N-terminal GST; dsDNA, one strand shown
# T9 sequence: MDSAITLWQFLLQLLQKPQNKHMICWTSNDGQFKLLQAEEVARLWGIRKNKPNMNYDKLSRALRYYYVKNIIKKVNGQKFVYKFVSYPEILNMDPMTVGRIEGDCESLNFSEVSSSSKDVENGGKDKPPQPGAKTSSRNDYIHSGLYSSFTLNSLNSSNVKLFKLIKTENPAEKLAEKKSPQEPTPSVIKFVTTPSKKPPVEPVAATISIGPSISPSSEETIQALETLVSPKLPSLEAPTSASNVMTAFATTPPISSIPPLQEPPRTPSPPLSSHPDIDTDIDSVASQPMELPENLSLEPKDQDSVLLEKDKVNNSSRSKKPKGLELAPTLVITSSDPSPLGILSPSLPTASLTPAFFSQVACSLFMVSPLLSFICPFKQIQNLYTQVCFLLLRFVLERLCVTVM
# How it was run: as §1
# ETV2 = target: T10, ETV2 (Homo sapiens, UniProt O00321 1-342); settings: protein: recombinant; tags: N-terminal GST; dsDNA, one strand shown
# T10 sequence: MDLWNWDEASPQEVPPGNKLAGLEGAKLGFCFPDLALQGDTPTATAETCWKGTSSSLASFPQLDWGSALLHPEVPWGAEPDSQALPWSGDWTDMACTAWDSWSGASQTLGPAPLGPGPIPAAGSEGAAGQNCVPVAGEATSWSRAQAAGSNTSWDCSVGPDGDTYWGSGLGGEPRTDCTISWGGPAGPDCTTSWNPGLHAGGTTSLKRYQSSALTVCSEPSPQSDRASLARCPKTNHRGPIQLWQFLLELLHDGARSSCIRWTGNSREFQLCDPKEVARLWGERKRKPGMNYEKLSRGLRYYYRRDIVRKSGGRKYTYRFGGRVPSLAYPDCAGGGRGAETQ
# How it was run: as §1
# ELF3 = target: T11, ELF3 (Homo sapiens, UniProt P78545 1-371); settings: protein: recombinant; tags: N-terminal GST; dsDNA, one strand shown
# T11 sequence: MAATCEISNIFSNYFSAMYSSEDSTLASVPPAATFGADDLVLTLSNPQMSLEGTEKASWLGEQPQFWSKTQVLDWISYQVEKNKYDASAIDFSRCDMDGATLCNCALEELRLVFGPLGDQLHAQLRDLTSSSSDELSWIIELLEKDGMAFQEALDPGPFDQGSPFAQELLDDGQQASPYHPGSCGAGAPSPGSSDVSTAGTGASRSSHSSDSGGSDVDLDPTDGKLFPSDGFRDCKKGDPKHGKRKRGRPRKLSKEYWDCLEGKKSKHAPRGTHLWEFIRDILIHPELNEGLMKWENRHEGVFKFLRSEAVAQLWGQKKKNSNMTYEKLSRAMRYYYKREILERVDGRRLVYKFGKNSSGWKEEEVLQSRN
# How it was run: as §1
# CRX = CRX (Homo sapiens, UniProt O43186 1-299); settings: protein: recombinant; tags: N-terminal GST; dsDNA, one strand shown
# How it was run: as §1
# ETV1 = ETV1 (Homo sapiens, UniProt P50549 1-477); settings: protein: recombinant; tags: N-terminal GST; dsDNA, one strand shown
# How it was run: as §1
# Chain of SPIB (Q01892 whole entry): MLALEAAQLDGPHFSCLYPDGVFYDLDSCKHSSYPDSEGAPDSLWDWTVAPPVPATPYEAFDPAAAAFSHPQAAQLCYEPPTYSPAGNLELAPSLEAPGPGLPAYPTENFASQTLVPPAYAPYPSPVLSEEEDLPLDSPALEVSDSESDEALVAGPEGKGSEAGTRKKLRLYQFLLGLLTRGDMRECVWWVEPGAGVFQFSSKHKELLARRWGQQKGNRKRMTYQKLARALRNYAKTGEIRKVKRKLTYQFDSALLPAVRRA
# Chain of ETV5 (P41161 whole entry): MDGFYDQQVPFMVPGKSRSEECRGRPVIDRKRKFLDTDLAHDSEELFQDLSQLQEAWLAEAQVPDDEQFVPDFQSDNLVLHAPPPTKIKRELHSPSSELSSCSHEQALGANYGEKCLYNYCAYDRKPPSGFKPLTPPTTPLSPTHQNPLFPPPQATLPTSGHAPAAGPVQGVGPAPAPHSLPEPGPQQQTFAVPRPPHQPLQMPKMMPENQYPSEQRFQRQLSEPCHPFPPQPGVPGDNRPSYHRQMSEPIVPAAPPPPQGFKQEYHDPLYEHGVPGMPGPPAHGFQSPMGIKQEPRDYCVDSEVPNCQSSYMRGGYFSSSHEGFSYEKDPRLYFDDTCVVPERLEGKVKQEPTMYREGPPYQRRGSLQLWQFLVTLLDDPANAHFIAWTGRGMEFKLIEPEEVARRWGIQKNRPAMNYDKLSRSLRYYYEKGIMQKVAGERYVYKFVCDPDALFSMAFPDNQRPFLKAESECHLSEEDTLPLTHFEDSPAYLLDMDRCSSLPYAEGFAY
# Chain of ELF4 (Q99607 whole entry): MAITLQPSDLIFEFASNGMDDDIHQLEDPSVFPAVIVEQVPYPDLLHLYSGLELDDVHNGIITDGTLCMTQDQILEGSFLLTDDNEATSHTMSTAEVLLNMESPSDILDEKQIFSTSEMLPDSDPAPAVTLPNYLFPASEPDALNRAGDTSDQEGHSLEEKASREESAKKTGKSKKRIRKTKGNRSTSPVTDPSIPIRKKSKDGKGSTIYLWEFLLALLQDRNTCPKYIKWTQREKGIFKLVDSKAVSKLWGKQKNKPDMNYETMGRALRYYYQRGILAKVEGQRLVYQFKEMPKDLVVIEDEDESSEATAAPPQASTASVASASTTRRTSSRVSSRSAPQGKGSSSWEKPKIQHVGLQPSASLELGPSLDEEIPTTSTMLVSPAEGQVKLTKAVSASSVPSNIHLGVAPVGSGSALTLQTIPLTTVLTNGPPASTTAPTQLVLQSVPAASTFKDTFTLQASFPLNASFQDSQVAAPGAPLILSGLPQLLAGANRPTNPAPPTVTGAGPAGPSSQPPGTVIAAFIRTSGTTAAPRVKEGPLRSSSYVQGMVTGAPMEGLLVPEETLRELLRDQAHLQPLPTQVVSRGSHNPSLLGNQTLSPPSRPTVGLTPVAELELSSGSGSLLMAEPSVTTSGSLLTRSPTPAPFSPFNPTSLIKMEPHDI
# Chain of ETV1 (P50549 whole entry): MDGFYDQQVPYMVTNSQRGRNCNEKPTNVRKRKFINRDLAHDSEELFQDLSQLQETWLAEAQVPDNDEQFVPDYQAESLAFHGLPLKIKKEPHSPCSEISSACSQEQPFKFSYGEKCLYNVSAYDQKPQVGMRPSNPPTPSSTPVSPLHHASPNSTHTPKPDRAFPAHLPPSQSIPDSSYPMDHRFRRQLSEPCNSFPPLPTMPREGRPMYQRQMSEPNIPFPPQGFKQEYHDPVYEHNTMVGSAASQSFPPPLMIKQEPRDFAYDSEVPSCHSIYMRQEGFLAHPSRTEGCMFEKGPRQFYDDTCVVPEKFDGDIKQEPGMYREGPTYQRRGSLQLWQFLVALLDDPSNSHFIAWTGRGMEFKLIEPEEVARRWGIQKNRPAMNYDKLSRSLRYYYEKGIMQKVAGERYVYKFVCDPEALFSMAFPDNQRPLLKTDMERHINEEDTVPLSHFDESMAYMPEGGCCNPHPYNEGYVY
# Chain of HSF1 (Q00613 whole entry): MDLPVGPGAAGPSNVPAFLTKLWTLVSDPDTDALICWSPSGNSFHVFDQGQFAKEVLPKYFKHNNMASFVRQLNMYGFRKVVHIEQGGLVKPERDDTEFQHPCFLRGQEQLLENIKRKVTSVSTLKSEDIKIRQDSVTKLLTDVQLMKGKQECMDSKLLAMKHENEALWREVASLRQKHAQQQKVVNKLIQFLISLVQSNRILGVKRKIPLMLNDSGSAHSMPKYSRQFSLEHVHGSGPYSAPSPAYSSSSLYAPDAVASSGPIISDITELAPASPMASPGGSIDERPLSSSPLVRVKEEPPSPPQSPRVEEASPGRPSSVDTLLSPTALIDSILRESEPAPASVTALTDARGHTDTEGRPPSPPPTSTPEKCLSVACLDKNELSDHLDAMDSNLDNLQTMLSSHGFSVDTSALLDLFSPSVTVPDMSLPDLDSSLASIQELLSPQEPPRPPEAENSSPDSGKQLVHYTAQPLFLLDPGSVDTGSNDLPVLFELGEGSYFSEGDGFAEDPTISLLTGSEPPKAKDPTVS
# Chain of ELF1 (P32519 whole entry): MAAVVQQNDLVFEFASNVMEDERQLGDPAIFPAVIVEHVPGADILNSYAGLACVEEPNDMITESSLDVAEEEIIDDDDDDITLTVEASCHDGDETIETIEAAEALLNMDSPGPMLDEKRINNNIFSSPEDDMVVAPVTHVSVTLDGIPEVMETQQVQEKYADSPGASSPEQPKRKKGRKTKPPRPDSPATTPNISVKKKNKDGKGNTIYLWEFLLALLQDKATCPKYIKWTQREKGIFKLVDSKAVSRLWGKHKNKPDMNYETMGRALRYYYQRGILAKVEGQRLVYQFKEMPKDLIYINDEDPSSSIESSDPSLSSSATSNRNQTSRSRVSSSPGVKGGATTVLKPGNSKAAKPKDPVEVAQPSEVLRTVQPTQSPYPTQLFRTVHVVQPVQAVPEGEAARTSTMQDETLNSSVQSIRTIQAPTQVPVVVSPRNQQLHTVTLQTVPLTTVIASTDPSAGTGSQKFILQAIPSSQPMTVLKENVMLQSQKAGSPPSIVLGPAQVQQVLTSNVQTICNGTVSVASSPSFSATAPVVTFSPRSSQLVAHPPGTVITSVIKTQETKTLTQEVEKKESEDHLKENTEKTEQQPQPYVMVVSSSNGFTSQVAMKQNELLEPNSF
# Chain of CRX (O43186 whole entry): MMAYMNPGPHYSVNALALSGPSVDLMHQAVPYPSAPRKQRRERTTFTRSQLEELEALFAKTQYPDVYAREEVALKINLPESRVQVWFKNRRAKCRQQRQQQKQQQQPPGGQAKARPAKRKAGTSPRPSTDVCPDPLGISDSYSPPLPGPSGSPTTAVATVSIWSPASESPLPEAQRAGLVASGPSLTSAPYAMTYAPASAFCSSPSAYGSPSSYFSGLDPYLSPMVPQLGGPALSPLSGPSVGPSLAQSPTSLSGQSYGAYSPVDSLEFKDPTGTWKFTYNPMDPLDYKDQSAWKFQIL
sequence,measurement,setting,value
CCCTTC,binding signal,FLI1,"1.55 fold enrichment (6-mer frequency, TF over GST control)"
same,binding signal,ELK1,"1.55 fold enrichment (6-mer frequency, TF over GST control)"
same,binding signal,GABPA,"1.39 fold enrichment (6-mer frequency, TF over GST control)"
same,binding signal,ERG,"1.48 fold enrichment (6-mer frequency, TF over GST control)"
same,binding signal,ELF1,"1.45 fold enrichment (6-mer frequency, TF over GST control)"
same,binding signal,EHF,"1.52 fold enrichment (6-mer frequency, TF over GST control)"
same,binding signal,SPI1,"1.52 fold enrichment (6-mer frequency, TF over GST control)"
same,binding signal,SPIB,"1.56 fold enrichment (6-mer frequency, TF over GST control)"
same,binding signal,ELK3,"1.44 fold enrichment (6-mer frequency, TF over GST control)"
same,binding signal,FEV,"1.47 fold enrichment (6-mer frequency, TF over GST control)"
same,binding signal,ETV5,"1.54 fold enrichment (6-mer frequency, TF over GST control)"
same,binding signal,HSF1,"1.35 fold enrichment (6-mer frequency, TF over GST control)"
same,binding signal,SPIC,"1.19 fold enrichment (6-mer frequency, TF over GST control)"
same,binding signal,ELF4,"1.49 fold enrichment (6-mer frequency, TF over GST control)"
same,binding signal,ELK4,"1.35 fold enrichment (6-mer frequency, TF over GST control)"
same,binding signal,ETV2,"1.33 fold enrichment (6-mer frequency, TF over GST control)"
same,binding signal,ELF3,"1.46 fold enrichment (6-mer frequency, TF over GST control)"
same,binding signal,CRX,"1.05 fold enrichment (6-mer frequency, TF over GST control)"
same,binding signal,ETV1,"1.51 fold enrichment (6-mer frequency, TF over GST control)"
